Reference: publication PMC11062922 (Nature Chemical Biology, 2023)
Read-outs that look alike come from different tables or passages of the source.

Legend:
Design in all cases: species or system human, MV4-11 + K-562 + COLO205 + SK-N-BE2 + OVCAR-8
DAPK3 = conditions: read-out: apparent Kd; compound concentrations:100 nM and 1000 nM (sheet 'Samples'); n = 1
EGFR = conditions: read-out: apparent Kd; compound concentrations:100 nM and 1000 nM (sheet 'Samples'); n = 1
HSP90B1 = conditions: read-out: apparent Kd; compound concentrations:100 nM and 1000 nM (sheet 'Samples'); n = 1
IRAK1 = conditions: read-out: apparent Kd; compound concentrations:100 nM and 1000 nM (sheet 'Samples'); n = 1
DCTPP1 = conditions: read-out: apparent Kd; compound concentrations: 100 nM and 1000 nM (sheet 'Samples'), CATDS: 0.34611685739606901; n = 1
PHKG2 = conditions: read-out: apparent Kd; compound concentrations: 100 nM and 1000 nM (sheet 'Samples'), CATDS: 0.27508455171149998; n = 1
PIK3CG = conditions: read-out: apparent Kd; compound concentrations: 100 nM and 1000 nM (sheet 'Samples'), CATDS: 0.403949586222208; n = 1
CSNK1D = conditions: read-out: apparent Kd; compound concentrations: 100 nM and 1000 nM (sheet 'Samples'), CATDS: 6.2224670805274301E-2; n = 1
GAK = conditions: read-out: apparent Kd; compound concentrations: 100 nM and 1000 nM (sheet 'Samples'), CATDS: 0.103213597019934; n = 1
GSK3B = conditions: read-out: apparent Kd; compound concentrations: 100 nM and 1000 nM (sheet 'Samples'), CATDS: 7.0776673864894807E-2; n = 1
MAPK10 = conditions: read-out: apparent Kd; compound concentrations: 100 nM and 1000 nM (sheet 'Samples'), CATDS: 9.6929032938047402E-2; n = 1
MAPK14 = conditions: read-out: apparent Kd; compound concentrations: 100 nM and 1000 nM (sheet 'Samples'), CATDS: 8.8284377097412201E-2; n = 1
MAPK9 = conditions: read-out: apparent Kd; compound concentrations: 100 nM and 1000 nM (sheet 'Samples'), CATDS: 0.22651523139433999; n = 1
MAPKAPK2 = conditions: read-out: apparent Kd; compound concentrations: 100 nM and 1000 nM (sheet 'Samples'), CATDS: 6.8776353647753294E-2; n = 1
NLK = conditions: read-out: apparent Kd; compound concentrations: 100 nM and 1000 nM (sheet 'Samples'), CATDS: 6.7080565702130196E-2; n = 1
PIK3CA = conditions: read-out: apparent Kd; compound concentrations: 100 nM and 1000 nM (sheet 'Samples'), CATDS: 0.21860301841360499; n = 1
PRKD2 = conditions: read-out: apparent Kd; compound concentrations: 100 nM and 1000 nM (sheet 'Samples'), CATDS: 7.4575323464079593E-2; n = 1
PRKD3 = conditions: read-out: apparent Kd; compound concentrations: 100 nM and 1000 nM (sheet 'Samples'), CATDS: 5.9438089075158997E-2; n = 1
RET = conditions: read-out: apparent Kd, compound concentrations: 100 nM and 1000 nM (sheet 'Samples'), n = 1
CSNK2A1;CSNK2A3 = conditions: read-out: apparent Kd, compound concentrations: 100 nM and 1000 nM (sheet 'Samples'), n = 1
CSNK2A2 = conditions: read-out: apparent Kd, compound concentrations: 100 nM and 1000 nM (sheet 'Samples'), n = 1
FLT3 = conditions: read-out: apparent Kd, compound concentrations: 100 nM and 1000 nM (sheet 'Samples'), n = 1
PRKAA2 = conditions: read-out: apparent Kd; compound concentrations: 100 nM and 1000 nM (sheet 'Samples'), CATDS: 0.28519609584928202; n = 1
FECH = conditions: read-out: apparent Kd; compound concentrations: 100 nM and 1000 nM (sheet 'Samples'), CATDS: 0.167574298527637; n = 1
NQO2 = conditions: read-out: apparent Kd; compound concentrations: 100 nM and 1000 nM (sheet 'Samples'), CATDS: 0.179467556500614; n = 1
CSNK1G1 = conditions: read-out: apparent Kd; compound concentrations: 100 nM and 1000 nM (sheet 'Samples'), CATDS: 0.44433796545528997; n = 1
PKM = conditions: read-out: apparent Kd; compound concentrations: 100 nM and 1000 nM (sheet 'Samples'), CATDS: 0.57160468415719301; n = 1
DDR1 = conditions: read-out: apparent Kd, n = 1
DDR2 = conditions: read-out: apparent Kd; compound concentrations: 100 nM and 1000 nM (sheet 'Samples'), CATDS: 0.11447916272035; n = 1
EPHA7 = conditions: read-out: apparent Kd; compound concentrations: 100 nM and 1000 nM (sheet 'Samples'), CATDS: 8.9054165794135901E-2; n = 1
EPHB6 = conditions: read-out: apparent Kd; compound concentrations: 100 nM and 1000 nM (sheet 'Samples'), CATDS: 9.7568833330596599E-2; n = 1
FLT4 = conditions: read-out: apparent Kd; compound concentrations: 100 nM and 1000 nM (sheet 'Samples'), CATDS: 0.353383658165352; n = 1

SMILES: Cl.O=S1CCN(Cc2ccc(-c3ccc4ncnc(Nc5ccc(OCc6ccccc6)c(F)c5)c4c3)o2)CC1 [GW576924A]
- potency estimated from few doses (DAPK3): 1.76 µM
- potency estimated from few doses (EGFR): 0.0288 µM
- potency estimated from few doses (HSP90B1): 1.1 µM
- potency estimated from few doses (IRAK1): 1.54 µM

SMILES: O=[N+]([O-])c1ccc2c(c1)C(c1ccccc1Cl)=Nc1c[nH]nc1N2 [RO0117162-000]
- potency estimated from few doses (DCTPP1): 1.45 µM
- potency estimated from few doses (PHKG2): 2.44 µM
- potency estimated from few doses (PIK3CG): 1.09 µM

SMILES: Cc1ccc2c(-c3ccnc(Nc4cccc(C(F)(F)F)c4)n3)c(-c3ccccc3)nn2n1 [GW829906X]
- potency estimated from few doses (CSNK1D): 2.13 µM
- potency estimated from few doses (GAK): 0.606 µM
- potency estimated from few doses (GSK3B): 1.44 µM
- potency estimated from few doses (MAPK10): 0.688 µM
- potency estimated from few doses (MAPK14): 0.839 µM
- potency estimated from few doses (MAPK9): 0.165 µM
- potency estimated from few doses (MAPKAPK2): 1.56 µM
- potency estimated from few doses (NLK): 1.68 µM
- potency estimated from few doses (PIK3CA): 0.174 µM
- potency estimated from few doses (PRKD2): 1.25 µM
- potency estimated from few doses (PRKD3): 2.5 µM
- potency estimated from few doses (RET; CATDS: 7.2475765263367006E-2): 1.35 µM

SMILES: COc1ccc(CCNC2=NC(=O)/C(=C/c3ccc4ncccc4c3)S2)cc1 [RO4498476-000]
- potency estimated from few doses (CSNK2A1;CSNK2A3; CATDS: 0.299531148324096): 1.61 µM
- potency estimated from few doses (CSNK2A2; CATDS: 0.294198980295866): 1.68 µM
- potency estimated from few doses (FLT3; CATDS: 0.44201063534771401): 0.756 µM

SMILES: CC1=C(C(=O)Nc2ccc3[nH]ncc3c2)C(c2ccc(F)cc2)NC(=O)N1 (stereo not shown) [GSK180736A]
- potency estimated from few doses (CSNK2A1;CSNK2A3; CATDS: 0.33639720251881999): 0.978 µM
- potency estimated from few doses (CSNK2A2; CATDS: 0.39667360391151801): 0.718 µM
- potency estimated from few doses (PRKAA2): 1.41 µM

SMILES: O=C1N=C(NCCc2ccc(Br)cc2)S/C1=C\c1ccc2ncccc2c1 [RO4508334-000]
- potency estimated from few doses (CSNK2A1;CSNK2A3; CATDS: 0.17522676424385999): 1.74 µM
- potency estimated from few doses (CSNK2A2; CATDS: 0.185061390376627): 1.52 µM
- potency estimated from few doses (FECH): 1.95 µM
- potency estimated from few doses (FLT3; CATDS: 0.42553970171458699): 0.345 µM
- potency estimated from few doses (NQO2): 1.64 µM

SMILES: COc1cccc(NC(=O)Nc2ccc(C)c(-c3ccc(C(=O)Nc4ccncc4)cc3)c2)c1 [GSK1398474A]
- potency estimated from few doses (CSNK1G1): 1.89 µM
- potency estimated from few doses (PKM): 1.14 µM

SMILES: Cn1cc(-c2ccc3c(c2)CCN3C(=O)Cc2cccc(C(F)(F)F)c2)c2c(N)ncnc21 [GSK2606414A]
- potency estimated from few doses (DDR1; compound concentrations:100 nM and 1000 nM (sheet 'Samples')): 1.55 µM

SMILES: Nc1ncnc2occ(-c3ccc(NC(=O)Nc4cccc(C(F)(F)F)c4)cc3)c12 [GW795493X]
- potency estimated from few doses (DDR1; compound concentrations: 100 nM and 1000 nM (sheet 'Samples'), CATDS: 0.13274475237022501): 0.405 µM
- potency estimated from few doses (DDR2): 0.681 µM
- potency estimated from few doses (EPHA7): 2.22 µM
- potency estimated from few doses (EPHB6): 1.35 µM
- potency estimated from few doses (FLT3; CATDS: 0.15949914238657301): 0.229 µM
- potency estimated from few doses (FLT4): 0.0346 µM
- potency estimated from few doses (RET; CATDS: 0.464290470493195): 0.0216 µM
